Data reported in PubChem BioAssay (EPA / NIEHS).
Where a structure was tested more than once in an assay, its records may differ in their call. The source made the active and inactive calls. How the source made its calls: active means hit-call score of the fitted dose curve at least 0.9, where 1 is the maximum; inactive means score below 0.9.

How the values were obtained:
[1] = ATG_CMV_CIS: Attagene CIS-FACTORIAL HepG2 Assay for human CMV (Internal Marker) (AID 2282928); conditions: HepG2 CMV promoter reporter, transcription factor profiling; actives raise or lower the signal;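 further: endpoint acts as a background internal control marker rather than a target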
Outline: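 Fluorescence intensity of RT-PCR-derived reporter fragments, resolved by capillary electrophoresis, gives the signal. HepG2 liver cells bearing transfected cis-element reporters were treated 24 h; activity in either direction was fit relative to DMSO-treated controls.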

[2] = ATG_DR4_LXR_CIS: Attagene CIS-FACTORIAL HepG2 Assay for human Liver X Receptor (LXR), DR4 submotif (AID 2282929); conditions: HepG2 Attagene DR4 cis-reporter, mRNA transcription; actives raise or lower the signal
Outline: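 Transiently transfected HepG2 liver cells; cis-regulated reporters; 24 h dosing. RT-PCR plus CE read-out of reporter mRNA. DMSO baseline, bidirectional curve fitting.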

[3] = molecular target: Aryl hydrocarbon receptor (Homo sapiens) (UniProt P35869); assay: ATG_Ahr_CIS: Attagene CIS-FACTORIAL HepG2 Assay for human Aryl Hydrocarbon Receptor (Ahr) (AID 2282930); conditions: HepG2 AhR cis-factorial reporter transcription; actives raise or lower the signal
Outline: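 Transient MRTU transfection of HepG2 → 24 h compound exposure → total RNA, oligo(dT) RT → PCR, 6-FAM extension, HpaI cut → CE fluorescence. DMSO = baseline; bidirectional curve fit.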

[4] = ATG_AP_1_CIS: Attagene CIS-FACTORIAL HepG2 Assay for human Activator Protein 1 (AP-1) (AID 2282931); conditions: HepG2 Attagene cis-factorial AP-1 reporter mRNA; actives raise or lower the signal
Outline: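 We transfected HepG2 cells transiently with a set of cis-regulated reporter transcription units, dosed them for 24 h, and quantified reporter mRNA via RT-PCR and capillary electrophoresis, scoring gain or loss of signal relative to DMSO.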

[5] = ATG_AP_2_CIS: Attagene CIS-FACTORIAL HepG2 Assay for human Activator Protein 2 (AP-2) (AID 2282932); conditions: HepG2 AP-2 cis-reporter, Attagene transcription factor profiling; actives raise or lower the signal
Outline: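 Transiently transfected HepG2 cells are exposed to chemical for 24 h. Reporter transcripts are then measured as fluorescence following RT-PCR and capillary separation, and gain- or loss-of-signal is fitted relative to DMSO.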

[6] = ATG_BRE_CIS: Attagene CIS-FACTORIAL HepG2 Assay for human Bone Morphogenetic Protein (BMP) Response Element (BRE) (AID 2282933); conditions: HepG2 BMP response element reporter, Attagene transcription factor profiling; actives raise or lower the signal
Outline: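 After a 24 h chemical treatment, transiently transfected HepG2 cells were lysed for RNA; reporter transcripts were quantified by fluorescent RT-PCR and capillary electrophoresis, normalised to DMSO.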

[7] = molecular target: Retinoic acid receptor alpha (Homo sapiens) (UniProt P10276); assay: ATG_DR5_RAR_CIS: Attagene CIS-FACTORIAL HepG2 Assay for human Retinoic Acid Receptor Alpha (RARE), DR5 submotif (AID 2282934); conditions: HepG2 Attagene cis-factorial RARE DR5 reporter, mRNA; actives raise or lower the signal;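 on AC50: reporter responds to endogenous RAR alpha beta and gamma in HepG2 not RARA alone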
Outline: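 Transient MRTU transfection of HepG2; 24 h compound treatment; TriZol RNA, oligo(dT) RT, PCR, FAM labelling, capillary electrophoresis. Bidirectional fit vs DMSO. Endogenous TF activity at DR5 RARE.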

[8] = molecular target: Transcription factor E2F1 (Homo sapiens) (UniProt Q01094); assay: ATG_E2F_CIS: Attagene CIS-FACTORIAL HepG2 Assay for human E2F Transcription Factor 1 (AID 2282935); conditions: HepG2 Attagene cis-reporter, E2F reporter RNA transcripts; actives raise or lower the signal
Outline: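 Fluorescent RT-PCR products, digested with HpaI for 2 h at 37 C, are separated by capillary electrophoresis. Source RNA comes from transfected HepG2 cultures treated for 24 h.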

[9] = ATG_E_Box_CIS: Attagene CIS-FACTORIAL HepG2 Assay for human Enhancer Box (E-box) (AID 2282936); conditions: HepG2 E-box cis-reporter transcription, actives raise or lower the signal
Outline: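 Fluorescent reporter fragments separated by capillary electrophoresis gave the signal; mRNA came from HepG2 cells transfected with cis-element reporters and treated 24 h. Curves fitted bidirectionally relative to DMSO controls.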

[10] = ATG_M_61_CIS: Attagene CIS-FACTORIAL HepG2 Assay for M61 Transcription Factor (Internal Marker) (AID 2282937); conditions: HepG2 Attagene CIS-FACTORIAL M61 internal marker reporter; actives raise or lower the signal
Outline: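 Multiplexed reporter mRNA assay, HepG2 human hepatoma cells, 24 h treatment. Signal: FAM-labelled, HpaI-digested RT-PCR fragments by CE. Fit: bidirectional, baseline DMSO.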

[11] = ATG_EGR_CIS: Attagene CIS-FACTORIAL HepG2 Assay for human Early Growth Response 1 (EGR1) (AID 2282938); conditions: HepG2 Attagene CIS-FACTORIAL EGR reporter mRNA; actives raise or lower the signal
Outline: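 Multiplexed cis-reporter system in human hepatoma HepG2 cells, transiently transfected. Cells are dosed for 24 h; reporter transcripts are amplified, fluorescently tagged and sized by capillary electrophoresis, with DMSO as negative control.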

[12] = ATG_M_19_CIS: Attagene CIS-FACTORIAL HepG2 Assay for M19 Transcription Factor (Internal Marker) (AID 2282939); conditions: HepG2 Attagene CIS-FACTORIAL M19 internal marker reporter; actives raise or lower the signal
Outline: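 In this multiplexed cell assay, transiently transfected HepG2 reporter units report endogenous transcription-factor activity; after 24 hours of treatment, labelled reporter cDNA fragments are quantified by capillary electrophoresis and fitted bidirectionally against DMSO.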

[13] = ATG_ERE_CIS: Attagene CIS-FACTORIAL HepG2 Assay for Estrogen Response Element (ERE) (AID 2282940); conditions: HepG2 ERE cis-reporter, Attagene RNA transcript; actives raise or lower the signal
Outline: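 Measuring endogenous transcription factor output, the assay doses transfected HepG2 cells for 24 hours and quantifies reporter transcripts by fluorescent RT-PCR and capillary electrophoresis, with DMSO as baseline.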

[14] = ATG_Ets_CIS: Attagene CIS-FACTORIAL HepG2 Assay for human Erythroblast Transformation Specific (ETS) (AID 2282941); conditions: HepG2 ETS cis-reporter transcription, actives raise or lower the signal
Outline: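 Multiplexed reporter transcript profiling: HepG2, 24 h treatment, total RNA to cDNA, PCR, 6-FAM labelling, HpaI cut, capillary electrophoresis. Gain- or loss-of-signal fitted against DMSO.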

[15] = molecular target: Hepatocyte nuclear factor 3-beta (Homo sapiens) (UniProt Q9Y261); assay: ATG_FoxA2_CIS: Attagene CIS-FACTORIAL HepG2 Assay for human Forkhead box A2 (FOXA2) (AID 2282942); conditions: HepG2 cis-reporter transcription factor activity, 24 h; actives raise or lower the signal
Outline: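 Multiplexed cis-element reporter assay in transiently transfected HepG2. Twenty-four hours post-dosing, RNA was reverse-transcribed, amplified, FAM-labelled, HpaI-digested and separated by CE. Activity gain or loss relative to DMSO.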

[16] = ATG_FoxO_CIS: Attagene CIS-FACTORIAL HepG2 Assay for human Forkhead box O (FoxO) (AID 2282943); conditions: HepG2 Attagene cis-reporter, FoxO element, mRNA; actives raise or lower the signal
Outline: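 HepG2, transient MRTU transfection (cis element, endogenous TFs). Dose 24 h. TriZol RNA → oligo(dT) RT → PCR → 6-FAM primer extension → HpaI cut → CE. Gain/loss vs DMSO.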

[17] = ATG_GATA_CIS: Attagene CIS-FACTORIAL HepG2 Assay for human GATA Binding Protein (AID 2282944); conditions: HepG2 GATA cis-element reporter, Attagene multiplex mRNA; actives raise or lower the signal
Outline: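 Measures endogenous transcription factor-driven reporter mRNA in HepG2 cells transiently carrying cis-regulated constructs. 24 h dosing; RNA via oligo(dT) reverse transcription, PCR, HpaI digestion, capillary electrophoresis; fitted relative to DMSO.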

[18] = ATG_GLI_CIS: Attagene CIS-FACTORIAL HepG2 Assay for human Zinc Finger Protein GLI1 (AID 2282945); conditions: HepG2, Attagene cis-factorial reporter mRNA, GLI element; actives raise or lower the signal
Outline: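 Bidirectional curve fits relative to DMSO, using reporter mRNA levels from RT-PCR plus capillary electrophoresis. Cells were HepG2 transiently carrying cis-regulated reporter constructs, harvested 24 h after dosing.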

[19] = molecular target: Bile acid receptor (Homo sapiens) (UniProt Q96RI1); assay: ATG_IR1_CIS: Attagene CIS-FACTORIAL HepG2 Assay for human Nuclear Receptor Subfamily 1 Group H Member 4 (NR1H4), IR1 submotif (AID 2282946); conditions: IR1 reporter transcription, actives raise or lower the signal
Outline: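 HepG2 cells transiently transfected with multiplexed cis-element reporter units read endogenous transcription factor activity. After 24 h compound exposure, reporter mRNA was quantified by RT-PCR, fluorescent labelling, HpaI digestion and capillary electrophoresis; bidirectional fitting versus DMSO baseline.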

[20] = ATG_GRE_CIS: Attagene CIS-FACTORIAL HepG2 Assay for human Glucocorticoid Response Elements (GRE) (AID 2282947); conditions: HepG2 GRE cis-reporter, Attagene multiplex mRNA; actives raise or lower the signal
Outline: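 Multiplexed cis-reporter mRNA induction, HepG2, 24 h post-dose. RT-PCR, FAM-labelled, HpaI-digested amplicons by CE. Bidirectional fit vs DMSO.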

Measured: AC50

Bile acid receptor (Homo sapiens), sequence (Q96RI1 whole entry, looked up): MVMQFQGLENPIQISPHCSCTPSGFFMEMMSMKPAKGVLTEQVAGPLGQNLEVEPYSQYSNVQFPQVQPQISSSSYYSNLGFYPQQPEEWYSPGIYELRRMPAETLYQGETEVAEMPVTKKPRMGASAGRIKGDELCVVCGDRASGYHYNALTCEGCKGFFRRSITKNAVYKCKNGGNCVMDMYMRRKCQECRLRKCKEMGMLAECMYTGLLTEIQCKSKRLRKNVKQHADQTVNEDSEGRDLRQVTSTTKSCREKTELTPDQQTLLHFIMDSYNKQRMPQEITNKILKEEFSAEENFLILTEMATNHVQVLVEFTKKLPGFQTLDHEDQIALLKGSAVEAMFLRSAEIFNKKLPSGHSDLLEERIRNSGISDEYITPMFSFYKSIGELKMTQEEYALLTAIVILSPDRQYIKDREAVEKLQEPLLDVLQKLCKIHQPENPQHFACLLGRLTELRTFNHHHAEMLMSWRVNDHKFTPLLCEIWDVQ
Retinoic acid receptor alpha (Homo sapiens), sequence (P10276 whole entry, looked up): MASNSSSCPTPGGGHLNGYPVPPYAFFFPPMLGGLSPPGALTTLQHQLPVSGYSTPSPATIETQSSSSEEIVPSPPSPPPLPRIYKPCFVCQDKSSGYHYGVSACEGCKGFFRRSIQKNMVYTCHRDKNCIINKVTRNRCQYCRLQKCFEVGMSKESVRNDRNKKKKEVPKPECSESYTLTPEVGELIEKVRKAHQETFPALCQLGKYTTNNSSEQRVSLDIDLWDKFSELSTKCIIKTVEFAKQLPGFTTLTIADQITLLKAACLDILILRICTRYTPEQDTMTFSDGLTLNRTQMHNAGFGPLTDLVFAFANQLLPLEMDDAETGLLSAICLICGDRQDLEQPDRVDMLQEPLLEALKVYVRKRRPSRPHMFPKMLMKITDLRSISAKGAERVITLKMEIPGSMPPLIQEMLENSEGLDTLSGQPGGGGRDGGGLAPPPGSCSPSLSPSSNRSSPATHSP
Transcription factor E2F1 (Homo sapiens), sequence (Q01094 whole entry, looked up): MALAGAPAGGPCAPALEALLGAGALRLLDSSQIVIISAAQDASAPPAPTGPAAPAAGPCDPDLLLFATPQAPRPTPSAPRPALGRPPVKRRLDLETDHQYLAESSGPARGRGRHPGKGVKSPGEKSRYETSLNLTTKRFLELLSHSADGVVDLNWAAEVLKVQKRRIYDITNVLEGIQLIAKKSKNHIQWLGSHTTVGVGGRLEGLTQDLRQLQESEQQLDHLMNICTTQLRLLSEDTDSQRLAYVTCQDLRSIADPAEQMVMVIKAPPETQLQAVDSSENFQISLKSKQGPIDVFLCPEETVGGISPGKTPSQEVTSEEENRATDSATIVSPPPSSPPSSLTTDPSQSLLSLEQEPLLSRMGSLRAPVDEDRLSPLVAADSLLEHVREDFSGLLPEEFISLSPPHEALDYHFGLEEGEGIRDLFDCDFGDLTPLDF
Aryl hydrocarbon receptor (Homo sapiens), sequence (P35869 whole entry, looked up): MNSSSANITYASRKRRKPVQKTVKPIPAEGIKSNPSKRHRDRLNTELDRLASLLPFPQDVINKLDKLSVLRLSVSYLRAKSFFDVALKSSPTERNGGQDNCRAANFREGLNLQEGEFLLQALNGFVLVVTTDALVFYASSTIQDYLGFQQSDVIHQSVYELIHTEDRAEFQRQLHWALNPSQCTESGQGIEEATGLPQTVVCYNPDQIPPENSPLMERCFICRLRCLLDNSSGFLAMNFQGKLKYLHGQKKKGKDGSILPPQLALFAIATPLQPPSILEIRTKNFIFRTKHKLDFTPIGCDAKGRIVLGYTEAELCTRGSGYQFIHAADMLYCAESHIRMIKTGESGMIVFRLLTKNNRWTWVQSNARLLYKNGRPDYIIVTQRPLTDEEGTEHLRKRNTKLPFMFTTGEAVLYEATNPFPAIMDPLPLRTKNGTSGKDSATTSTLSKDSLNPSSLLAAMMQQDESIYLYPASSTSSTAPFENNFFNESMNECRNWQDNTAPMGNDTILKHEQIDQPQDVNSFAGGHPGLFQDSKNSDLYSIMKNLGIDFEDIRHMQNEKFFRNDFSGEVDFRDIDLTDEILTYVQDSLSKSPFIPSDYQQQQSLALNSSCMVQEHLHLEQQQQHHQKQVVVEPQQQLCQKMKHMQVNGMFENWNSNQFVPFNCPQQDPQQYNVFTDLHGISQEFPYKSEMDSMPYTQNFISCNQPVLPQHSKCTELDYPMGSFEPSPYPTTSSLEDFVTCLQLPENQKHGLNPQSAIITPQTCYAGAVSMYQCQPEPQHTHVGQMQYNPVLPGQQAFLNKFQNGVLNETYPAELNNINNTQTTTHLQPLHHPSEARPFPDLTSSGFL
Hepatocyte nuclear factor 3-beta (Homo sapiens), sequence (Q9Y261 whole entry, looked up): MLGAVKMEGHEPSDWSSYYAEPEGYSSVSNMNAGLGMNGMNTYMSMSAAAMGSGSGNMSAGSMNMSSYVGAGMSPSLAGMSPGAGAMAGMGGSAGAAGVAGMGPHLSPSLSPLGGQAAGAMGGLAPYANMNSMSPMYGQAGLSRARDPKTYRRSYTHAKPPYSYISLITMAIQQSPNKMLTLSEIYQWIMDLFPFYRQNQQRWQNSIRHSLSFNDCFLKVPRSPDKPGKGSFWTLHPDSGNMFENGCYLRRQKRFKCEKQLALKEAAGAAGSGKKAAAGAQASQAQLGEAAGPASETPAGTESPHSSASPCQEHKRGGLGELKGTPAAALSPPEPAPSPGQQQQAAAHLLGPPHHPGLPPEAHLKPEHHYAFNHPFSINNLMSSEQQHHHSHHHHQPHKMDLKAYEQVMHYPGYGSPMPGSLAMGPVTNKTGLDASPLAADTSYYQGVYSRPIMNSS

O=[N+]([O-])c1cccc2ccccc12
active: [3] 51.4 µM
not listed: [19] | [20]
inactive: all other assays above

Clc1ccc(C(Cl)(Cl)Cl)cn1
active: [3] 5.67 µM | [13] 2.86 µM
inactive: all other assays above

c1ccc(-c2cccc(-c3ccccc3)c2)cc1
active: [2] 27.4 µM | [3] 21.9 µM | [13] 26.4 µM
not listed: [20]
inactive: all other assays above

Nc1ccc(N)cc1
active: [1] 24.3 µM | [2] 44.6 µM | [4] 70.9 µM | [7] 37.5 µM
inactive: [1] | [2] | [4] | [6] | [7] | [8] | [9] | [10] | [11] | [12] | [14] | [16] | [17] | [18] | [19]

O=S(=O)(Oc1ccc(Cl)cc1)c1ccc(Cl)cc1
active: [1] 49 µM | [2] 34.9 µM | [4] 32.6 µM
not listed: [19]
inactive: all other assays above

C[As+](C)(C)CC(=O)[O-]
inactive: all assays above

O=c1[nH]c2ccccc2n1C1CCN(CCCC(c2ccc(F)cc2)c2ccc(F)cc2)CC1
active: [1] 3.71 µM | [2] 5.83 µM | [7] 5.87 µM | [13] 4.17 µM
inactive: all other assays above
